We go through 40 molecules from PubChem BioAssay (NCI).

This is part of a sample that, as a whole, favours compounds with a hit. Of some 83,000 tested, about 20% had one in any assay.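 Testing used 96-well plates and a 48-hour single-concentration exposure. Example: -40 means 40% of the starting cells died.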 Unmarked numbers belong to inactive results. Activity calls are given as the source filed them.

This experiment relates to NCI-H23 lung. The experiment in a line: NCI-60 one-dose screen, 48 h (100 = growth as untreated, 0 = no growth, -100 = all killed). Particulars: 10 µM unless noted. The protocol:
Growth inhibition of the NCI-H23 human Non-Small Cell Lung tumor cell line is measured as a screen for anti-cancer activity. Cells are grown in 96 well plates and exposed to the test compound for 48 hours. Compounds are tested at a single concentration, which is 10^-5 M for most compounds. The reported endpoint is percent growth (GI% or GIPRCNT), where numbers from 0 - 100% represent growth inhibition, and numbers from -100% - 0 represent cell death. For example, a value of 40 represents 60% growth inhibition. A value of 0 means no net growth occurred over the course of the experiment. A value of -40 indicates 40% of cells at the beginning of the experiment died by the end of the experiment. A value of -100 means all cells are dead at the end of the experiment.
NCI-60 Human Tumor Cell Lines Screen was performed using the standard one-dose NCI protocol, which is described in more detail at https://dtp.cancer.gov/discovery_development/nci-60/default.htm.
Compounds with GIPRCNT values below 10 were considered active. Activity score was based on GIPRCNT using the following formula: […]
Score is 0 for GIPRCNT values of 100 or above, 50 for GIPRCNT values of 0, and 100 for GIPRCNT values of -100.
Turning to `COC(C(=O)[C@@H](O)[C@@H](C)O)[C@@H]1Cc2cc3cc(O[C@H]4C[C@@H](O[C@H]5C[C@@H](O)[C@H](O)C(C)O5)[C@H](O)C(C)O4)c(C)c(O)c3c(O)c2C(=O)[C@H]1O[C@H]1C[C@@H](O[C@H]2C[C@@H](O[C@H]3C[C@@H](O)[C@@H](O)C(C)O3)[C@@H](O)C(C)O2)[C@H](O)C(C)O1` (stereo not given in full), the growth was -0.735% (active). As for `O=C(CCCCCNC1=CC(=O)c2ccccc2C1=O)NCCC[Te]c1ccccc1`, the growth was -12.9% (active). For `Cc1c(NS(=O)(=O)c2ccccc2)ccc([N+](=O)[O-])c1Cl` the value was 58.6%; for `CN(C)CC(C(=O)Cc1ccccc1)c1ccccc1` (stereo not given), 83.6%; for `Cc1ccc2c(C(C[N+](=O)[O-])c3cccs3)c(-c3ccccc3)[nH]c2c1` (stereo not given), 38.4%.

As to `Cc1cnc(/C=C/C(=O)O)cc1-c1cc2c(cc1C)C(C)(C)CCC2(C)C`, the growth is 79.2%.

Turning to `COC(=O)[C@@H](C)C[C@H](Cc1ccccc1)NC(=O)c1nc([C@@H](C[C@H](C(C)C)N(C)C(=O)[C@@H](NC(=O)[C@H]2CC(=O)CCN2C)C(C)C)OC(C)=O)sc1C(C)C`, the growth was 26.5%.

`CCOC(=O)CCN(C)C1=Nc2ccc(Cl)cc2C(c2ccccc2)=[N+]([O-])C1`: the growth was 101%. Then `CC(=O)Oc1ccccc1C(=O)NCCC[Se]C#N`, with -13.8% (active); and `CC(=O)O[C@H]1C(=O)[C@@]2(C)[C@H]([C@H](OC(=O)c3ccccc3)[C@]3(O)C[C@H](OC(=O)[C@H](OC(=O)OCC4COC(C)(C)O4)[C@@H](NC(=O)c4ccccc4)c4ccccc4)C(C)=C1C3(C)C)[C@]1(OC(C)=O)CO[C@@H]1C[C@@H]2O` (stereo not given in full), with 37.8%; and `C[Se]C(=O)c1ccccc1OC(C)=O`, with 53.9%. For `CC12CCC3C(CCC4Cc5[nH]c6ccccc6c5CC43C)C1CCC2O` (stereo not given) the value was 49.3%. For `CN1C(=O)C(=Cc2cn(Cc3ccccc3)c3ccccc23)C(=O)N(C)C1=O` the value was 80.4%. On to `COC(=O)[C@@H](C)C[C@H](Cc1ccccc1)NC(=O)c1cccc([C@@H](C[C@H](C(C)C)N(C)C(=O)[C@@H](NC(=O)[C@H]2CCCCN2C)C(C)C)OC(C)=O)n1`, for which the growth is 38.9%. Regarding `O=[N+]([O-])CC(c1ccccc1Cl)c1c(-c2ccccc2)[nH]c2ccccc12` (stereo not given), the growth is 53.8%. Then `CCCCCCCCCCCCNC(c1ccccc1)C(O)c1ccccc1` (stereo not given), with 78.7%; and `O=C1CCC2(O)[C@@H]3Cc4ccc(O)c5c4[C@]2(CCN3Cc2ccoc2)C1O5` (stereo not given in full), with 96.7%. Then `COC(=O)CCc1c[nH]c2ccc(N(CCCl)CCCl)cc12`, with 31.1%; and `CN1C(=O)C23CC4(C56CC78SSC(CO)(C(=O)N7C5Nc5ccccc56)N(C)C8=O)c5ccccc5NC4N2C(=O)C1(CO)SS3` (stereo not given), with -72.9% (active); and `C[C@@]12CC[C@@H](O)C[C@@H]1CC[C@H]1[C@H]2CC[C@@]2(C)[C@H](c3ccc(=O)oc3)CC[C@@]12O`, with -50% (active). Then `COC(=O)C12CC(NC(=O)c3csc([C@@H](C[C@H](C(C)C)N(C)C(=O)[C@@H](NC(=O)[C@H]4CCCCN4C)C(C)C)OC(C)=O)n3)(C1)C2`, with 23.9%; and `N#C[Se]CCN1C(=O)c2ccccc2C1=O`, with 39.4%; and `CC(=O)ONc1ccc([N+](=O)[O-])c(C(F)(F)F)c1`, with 92.1%.

In the case of `CCN(CC)c1ccc2c(c1)OC(N)=C(C#N)C2c1cc(OC)c2c(c1)OCO2` (stereo not given), the growth is 17.8%. For `O=NN1CCCc2cccc(O)c21` the value was -6.22% (active); for `CC(=O)Nc1nc2c(s1)CC[C@@]1(C)C2=CC[C@H]2[C@@H]3CC[C@H](O)[C@@]3(C)CC[C@@H]21`, 73.3%.

Turning to `CC(=O)O[C@H](C[C@H](C(C)C)N(C)C(=O)[C@@H](NC(=O)[C@H]1CCCCN1C)C(C)C)c1cccc(C(=O)N[C@@H](Cc2ccccc2)C[C@H](C)C(=O)O)n1`, the growth is 32.6%. For `CC1CCCC(C[N+](C)(C)C)C1=O` (stereo not given), the growth is 109%.

As for `CN1CC(CNC(=O)OCc2ccccc2)CC2c3cccc4c3c(cn4C)CC21` (stereo not given), the growth was 71.6%. For `O=C1C(N2CC2)=C(N2CC2)C(=O)C(N2CC2)=C1N1CC1` the value was -70% (active); for `COC(=O)[C@@H](C)C[C@H](Cc1ccccc1)NC(=O)c1csc([C@@H](C[C@H](C(C)C)N(C)C(=O)[C@@H](NC(=O)C23CC(NC(C)=O)(C2)C3)C2CC2)OC(C)=O)n1`, 60.2%. Then `CCCCCC1(CCBr)C(=O)NC(=O)NC1=O`, with 109%; and `CC(=O)O[C@H](C[C@H](C(C)C)N(C)C(=O)[C@@H](NC(=O)[C@H]1CCCCN1C)C(C)C)c1nc(C(=O)NC2CCC(C(=O)O)CC2)cs1` (stereo not given in full), with 64.8%; and `Cn1cccc1C1CC(=O)N(CCC[Se]C#N)C1=O` (stereo not given), with -25.4% (active). Then `O=[N+]([O-])c1cnc[nH]1`, with 103%; and `C/C(Cc1ccc(Cl)cc1)=C(\c1ccc(OCCN2CCOCC2)cc1)c1ccc(OC(=O)Cc2ccccc2)cc1`, with 92.9%; and `CCOC(=O)[C@@H](C)C[C@H](Cc1ccccc1)NC(=O)c1csc([C@@H](C[C@H](C(C)C)N(C)C(=O)[C@H](CC)NC(=O)[C@H]2CCCCN2C)OC(C)=O)n1`, with 28.4%. For the molecule `O=C([O][Hg][c]1ccccc1)c1ccccc1`, the growth is 1.89% (active). Regarding `C1CCC2(CC1)OOCNCOO2`, the growth was 98.2%. For `CCCc1cc(O)c2c3c(c(=O)oc2c1)CN(C)CC3` the value was 54.5%.
